# Where “and” joins values, the source holds several entries; their conditions need not be identical. Identical values can stand only once. Out of some 410,000 compounds screened, about 18,000 (4.4%) were called active. About 7% were inconclusive and are not listed. Cut-off read from the data, not from the text of the source: active = activity change below about -60%; inconclusive = no clear call, values can overlap the other calls; inactive = above about -39%. The entries come from a sample that favours actives as a whole. Where a structure was tested more than once in an assay, its records may differ in their call.
# Assay: qHTS Assay for inhibitors of the human cytomegalovirus (HCMV)
# Conditions: HFF cells, HCMV-luciferase reporter, 72 h; at 57.5 µM; stronger effect = lower value
# Outline: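 Human foreskin fibroblasts infected with luciferase-reporter HCMV at MOI 1 PFU/cell, compounds at two doses. Luciferase measured 72 h post infection; normalized to buffer-only basal and Salinomycin (10uM) controls.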
# % is set by controls: 0 for no effect and ±100 for the full control effect.
row,SMILES,"activity change, negative = inhibition"
1,CC(NC(=O)Nc1cccc([N+](=O)[O-])c1)c1ccc2c(c1)OCO2 (stereo unspecified),-64.3% (active)
2,COc1ccc(NC(=O)NNC(=O)COc2cc(C)c(Cl)c(C)c2)c(OC)c1,-4.84% (inactive)
3,Cc1cccc(NS(=O)(=O)c2ccc(C)c(C(=O)NCC(c3ccccc3)N(C)C)c2)c1 (stereo unspecified),-101% (active)
4,c1ccc2cc(CCCc3cc4ccccc4cn3)ncc2c1,-18.2% (inactive)
5,CCOC(=O)c1cc2c(=O)n3ccccc3nc2n(CCCOC)c1=NC(=O)C(C)(C)Oc1ccc(Cl)cc1,6.81% (inactive)
6,Cn1cnnc1SCC(=O)NNC(=O)COc1ccc(Br)cc1,-26.5% (inactive)
7,CN1CCN(S(=O)(=O)c2cccc(C(=O)Nc3cccc(S(N)(=O)=O)c3)c2)CC1,-17.3% (inactive)
8,CCOc1cc(/C=C(\C#N)C(=O)Nc2ccccc2C)ccc1OCc1cc(=O)n2nc(CC)sc2n1,-5.21% (inactive)
9,Cc1cc(C)c(OCCN2CC(C)OC(C)C2)c(Br)c1 (stereo unspecified),-20% (inactive)
10,Cc1ccc2ncc(C(=O)Nc3ccc(OC(F)(F)F)cc3)c(=O)n2c1,19.1% (inactive)
11,COc1ccc(-c2cc(C(=O)N3CCN(c4ccc(F)cc4)CC3)no2)cc1,-76% (active)
12,CCNC(=O)C1CCCN(C(=O)c2cc(F)ccc2C)CC1 (stereo unspecified),-4.35% (inactive)
13,CCn1c(C(=O)Nc2cc(Cl)ccc2C)cc2sc(Cl)cc21,-25.2% (inactive)
14,COCCNC(=S)N(CCc1c(C)[nH]c2ccc(C)cc12)Cc1cccnc1,5.87% (inactive)
15,CC(=O)Nc1ccc(S(=O)(=O)N2CCC(C(=O)NC3CC3)CC2)cc1,6.71% (inactive)
16,CC(=O)Nc1ccccc1OC(=O)N1CCOCC1,-15.8% (inactive)
17,Cc1ccccc1OCC(=O)Nc1ccc(N2CCN(C(=O)C(C)C)CC2)c(Cl)c1,1.1% (inactive)
18,Cc1cccc(N(Cc2ccccc2)C(=O)c2ccccc2F)c1,1.73% (inactive)
19,CCOC(=O)c1ccc(CN(Cc2ccccc2)S(=O)(=O)c2ccc(Cl)cc2)cc1,-6.46% (inactive)
20,O=C(CSc1nnc(SCc2ccc(Cl)cc2)s1)N/N=C/c1ccccc1Cl,13.9% (inactive)
21,COc1ccc(-n2nc3c(c2NC(=O)Cc2cccc(C)c2)CS(=O)C3)cc1 (stereo unspecified),0.139% (inactive)
22,Cc1ccc(NC(=O)CN(C)C(=O)Cn2nnc(-c3ccccc3)n2)cc1,-24.5% (inactive)

row,SMILES,"activity change, negative = inhibition"
1,CCOc1ccccc1N1CCN(C(=O)c2ccc3[nH]c(C)c(C)c3c2)CC1,-4.04% (inactive)
2,O=C1Nc2cc(C(=O)N3CCC(N4CCCCC4)CC3)ccc2S/C1=C\c1ccccc1,-88% (active)
3,COc1ccc(-c2csc(NC3OC(=O)c4ccccc43)n2)cc1 (stereo unspecified),-107% (active)
4,O=C(Nc1ccc(Br)cc1)c1cc2nc(-c3ccccc3)cc(-c3ccccc3)n2n1,22.2% (inactive)
5,CCOc1cccc(CC(=O)N2CCc3c([nH]c4ccccc34)C2c2ccc(OC)cc2)c1OCC (stereo unspecified),31.4% (inactive)
6,O=C(O)c1ccc(OCC2CCCO2)cc1 (stereo unspecified),63.5% (inactive)
7,Cc1ccc(C)c(NC(=O)Cn2ccn(-c3ccc(F)cc3)c(=O)c2=O)c1,-35.9% (inactive)
8,CCNC(=S)Nc1ccc2c(c1)c(=O)n(C)n2Cc1ccc(Cl)cc1,-4.48% (inactive)
9,Cc1nc(SCC(=O)NC2CCCCC2C)c(C#N)c(C)c1C (stereo unspecified),-103% (active)
10,CC(=O)c1cccc(NC(=O)CSc2nc3c(c(=O)[nH]2)CCC3)c1,-2.89% (inactive)
11,COc1ccc(N(CC(=O)N/N=C/c2cccs2)S(=O)(=O)c2ccc(OC)c(OC)c2)cc1,3.94% (inactive)
12,O=C(NNS(=O)(=O)c1ccc(Cl)cc1)C1CCN(Cc2ccccc2)CC1,14.7% (inactive)
13,CCc1ccc(NC(=O)c2cc3c(=O)n(Cc4cccnc4)ccc3nc2C)cc1,-20.1% (inactive)
14,CSc1nc(-c2ccccc2Cl)nc2c1Cc1c(CO)cnc(C)c1O2,9.54% (inactive)
15,COCCn1c(CN2CCC(Cc3ccccc3)CC2)nc2c1c(=O)n(C)c(=O)n2C,-64.7% (active)
16,COc1cc2ccccc2cc1C(=O)Nc1cccc(-c2nc3ccccc3o2)c1,-27.9% (inactive)
17,Cc1ccc(-c2noc(-c3nnn(-c4cccc(C(F)(F)F)c4)c3N)n2)cc1,15.9% (inactive)
18,COc1cc(C2OC(c3cc(OC)c(OC)c(OC)c3)C(C)C2C)cc(OC)c1OC (stereo unspecified),54.8% (inactive)
19,COc1ccc(N2CCN(c3ccc([N+](=O)[O-])nc3)CC2)cc1,-29.8% (inactive)
20,O=C(/C=C/c1ccc(Cl)c([N+](=O)[O-])c1)c1cccnc1,-80.5% (active)
21,Cc1ccc(CNS(=O)(=O)c2ccc(-c3cc(C(F)(F)F)on3)s2)cc1,87.2% (inactive)
22,COc1ccc2c(c1)c(C(=O)N/N=C/c1cccs1)c(C)n2C,-14.7% (inactive)

row,SMILES,"activity change, negative = inhibition"
1,CCOC(=O)c1cc2c(=O)n3ccccc3nc2n(CC(C)C)c1=NC(=O)c1c(-c2c(F)cccc2Cl)noc1C,-12.3% (inactive) and -65.2% (active)
2,CCc1ccc(NC(=O)C2CCCN2S(=O)(=O)c2ccc3nc(-c4ccccc4)[nH]c3c2)cc1 (stereo unspecified),-18.7% (inactive)
3,CCN(CC)c1ccc(NS(=O)(=O)c2cc(-c3cc(C)no3)ccc2C)c(C)c1,0% (inactive)
4,Cc1ccccc1CNC(=O)c1ccc(NC(=O)N2CCCCc3ccccc32)cc1,-4.65% (inactive)
5,Cc1ccc(C(=O)Nc2ccccc2F)cc1S(=O)(=O)N1CCOCC1,31.5% (inactive)
6,Cc1cccc(N2CCN(C(=O)c3oc(=O)c4ccccc4c3-c3ccccc3)CC2)c1C,4.74% (inactive)
7,Cc1ccc(C(=O)Nc2ccc(C(=O)O)cc2)cc1S(=O)(=O)Nc1ccccc1,6.44% (inactive)
8,CCCCNS(=O)(=O)CCNCc1ccccc1OC,-20.1% (inactive)
9,CC1(C(=O)NCC2CCOCC2)Cc2c(-c3cccc(C(N)=O)c3)ccnc2O1 (stereo unspecified),28.9% (inactive)
10,COc1ccc(C)cc1NC(=O)C(=O)NCCc1sc(-c2cccc(C)c2)nc1C,-4.02% (inactive)
11,O=C(NCC12CC3CC(CC(C3)C1)C2)c1cc2nc(-c3ccccc3)cc(C(F)(F)F)n2n1,-2.2% (inactive)
12,COC(=O)[C@@H]1[C@@H](CO)[C@@H]2Cn3c(cccc3=O)[C@H]1N2CC1CCCC1,13.6% (inactive)
13,Cc1ccc(-c2nnc(SCc3ccccc3C)o2)cc1,82.8% (inactive)
14,Cn1c(/C(C#N)=C2/CCCCCN2)nc2ccccc21,-40% (inactive)
15,CSc1nn(Cc2cccc(C)c2)c(N)c1S(=O)(=O)c1ccccc1,-39.1% (inactive)
16,Cc1ccc2cc(CCNC(=O)c3ccc4c(c3)OCO4)c(=O)[nH]c2c1,-60.5% (active)
17,CN(C)S(=O)(=O)c1ccc(C(=O)NCC(C)(C)N2CCOCC2)cc1,-39.4% (inactive)
18,CC(C)Sc1oc(-c2cccs2)nc1S(=O)(=O)c1ccc(Cl)cc1,0.0343% (inactive)
19,Cc1oc2ncn(CC(C)C)c(=O)c2c1C(=O)N1CCN(c2ccccc2F)CC1,14.5% (inactive)
20,CCOC(=O)c1c(NC(=O)c2cc(CC)on2)sc(C(C)=O)c1C,0.462% (inactive)
21,O=C(Nc1cc(C(F)(F)F)ccc1Cl)c1cc2nc(-c3ccc4c(c3)OCO4)cc(C(F)(F)F)n2n1,4.65% (inactive)
22,COC(=O)[C@]12C[C@H](CC(=O)NCCC(C)C)C(=O)N(CCc3ccc(OC)c(OC)c3)C1=C[C@H](C(C)(C)C)O[C@@H]2C,13.1% (inactive)

row,SMILES,"activity change, negative = inhibition"
1,CN1CCN(Cc2ccc(OC(F)(F)F)cc2)CC1,-3.19% (inactive)
2,C[C@H]1CN([C@@H](C)CO)C(=O)CCCn2nncc2CO[C@@H]1CN(C)C(=O)Nc1ccc(N2CCN(C)CC2)cc1,-20.2% (inactive)
3,Cc1ccc(-c2csc(NC(=O)C3=COCCO3)n2)cc1C,-61.5% (active)
4,Cn1nnnc1SCC(=O)Nc1cccc(S(=O)(=O)N2CCCCC2)c1,-105% (active)
5,O=C(/C=C/c1c(F)cccc1Cl)Nc1nn[nH]n1,-8.32% (inactive)
6,CCOC(=O)[C@]12CCCC=C1N(Cc1ccc3c(c1)OCO3)C(=O)[C@H](CC(=O)NCc1cccs1)C2,6% (inactive)
7,CCC(C)N1C(=O)S/C(=C/c2ccc(Sc3nc4ccccc4[nH]3)o2)C1=O (stereo unspecified),-91.5% (active)
8,COc1ccc(CN2C(=O)CN=C2Nc2ccc(C)cc2C)cc1,1.11% (inactive)
9,O=C(CO/N=C/c1ccccc1O)NNC(=O)c1ccccc1Cl,35% (inactive)
10,CCC1(CC)NC(=O)N(CC(=O)OCC(=O)NC(=O)c2ccccc2)C1=O,-39.9% (inactive)
11,CCc1nc2c(cnn2-c2ccc(C)cc2)c(=O)n1-c1ccc(C)cc1,-37.2% (inactive)
12,Cc1ccc(C)c(S(=O)(=O)N2CCN(c3ncnc4sccc34)CC2)c1,-96.6% (active)
13,Cc1cc2oc(=O)cc(CN(C)Cc3ccc(OC(F)F)cc3)c2cc1Cl,26.8% (inactive)
14,CCc1ccccc1NC(=O)N1CCC2(CC1)Oc1ccccc1C(=O)N2Cc1ccccc1F,6.91% (inactive)
15,O=C(C1COc2ccccc2O1)N(Cc1cccnc1)c1nc2c(F)cc(F)cc2s1 (stereo unspecified),0% (inactive)
16,COc1cccc(CNS(=O)(=O)c2ccc3c(c2)N(C(C)=O)CCS3)c1,-73.4% (active)
17,Cc1ccc(OCC(=O)OCc2cc(=O)n3nc(C4CC4)sc3n2)cc1,-34% (inactive)
18,NC(=O)C1CCN(C(=O)COc2cccc3cccnc23)CC1,-88.1% (active)
19,COc1ccc(Cl)cc1N(C)C(=O)c1cc2c(=O)oc3ccc(C)cc3c2s1,-13.9% (inactive)
20,COC(=O)[C@@H]1[C@@H](CO)[C@@H]2Cn3c(ccc(Br)c3=O)[C@H]1N2C(=O)c1cnccn1,13.3% (inactive)

# Reference: PubChem BioAssay AID1259415 (National Center for Advancing Translational Sciences (NCATS), 2018)
